# Results: PubChem BioAssay (NCATS)
# Unmarked numbers belong to inactive results. The call rests on the fitted dose curve; in most records, active means well fitted curve in the direction sought with a large enough effect; inconclusive means small, poorly fitted or top-dose-only effect, or another doubt; inactive means no such curve, though single readings can be large; an effect the other way counts as inactive or inconclusive. Inconclusive results are not listed.
# Test: Cell Viability - Mesenchymal (AID 546);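 further: cells exposed to compound for 40 hours before reading; 0% = DMSO only and -100% = 100 µM tamoxifen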
# Settings: mesenchymal cells viability, qHTS; activity change, negative = cytotoxicity: at 91.7 µM (top of the series)
# Summary of the method: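 Human kidney mesenchymal cells from normal renal glomeruli, 1000 cells/well, rested 5 hr at 37 °C, then treated 40 hr at 37 °C in complete medium. Cellular ATP read by CellTiter-Glo luminescence; AC50 from Hill-equation fits.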
row,SMILES,"activity change, negative = cytotoxicity"
1,CCCCCCc1ccc(-c2ccc(C#N)cc2)cc1,6.12%
2,Nc1cnn([C@@H]2O[C@H](CO)[C@@H](O)[C@H]2O)c(=O)n1,4.19%
3,CCCCCCCCOc1ccc(C(=O)O)cc1,5.18%
4,Oc1c(Cl)cc(Cl)c(Cl)c1Cl,-9.97%
5,CC(C)OCC1CO1 (centres undefined),-5.33%
6,C/C(Cl)=C/CCl,-2.51%
7,CCCCNCC,7.31%
8,O=c1[nH]ncc2ccccc12,-8.04%
9,c1ccc(COCc2ccccc2)cc1,9.26%
10,O=[N+]([O-])c1cccc(I)c1,8.34%
11,c1ccc2c(c1)ccc1ccccc12,-0.697%
12,Cc1ccc(C(=O)O)cc1[N+](=O)[O-],5.06%
13,COc1ccc([N+](=O)[O-])cc1N,-1.35%
14,OCC(CO)(CBr)CBr,-4.91%
15,Nc1cc(C(=O)O)c(O)c(S(=O)(=O)O)c1,7.29%
16,Oc1ccc2c(c1)OCO2,-7.66%
17,c1ccncc1,9.2%
18,CC(=O)OC1CC(C)OC(C)O1 (centres undefined),1.2%

row,SMILES,"activity change, negative = cytotoxicity"
1,O=C(OCc1ccccc1)c1ccccc1O,-6.92%
2,C/C=C/C=C/C=O,-28.8%
3,CCN(CC)c1ccc2c(C)cc(=O)oc2c1,-14.9%
4,c1c[nH]cn1,-0.858%
5,c1ccc(SCCSc2ccccc2)cc1,5.85%
6,O=C(O)/C=C/c1ccc(/C=C/C(=O)O)cc1,-5.02%
7,CCCCOC(=O)COc1ccc(Cl)cc1Cl,11.1%
8,CC(=O)OC(C(=O)c1ccccc1)c1ccccc1 (centres undefined),-10.5%
9,CCCCCCN,-1.42%
10,CC(=O)Nc1cccc(C)c1,-2.5%
11,CCC(Cl)CC(Cl)C(Cl)C(Cl)C(Cl)C(C)Cl (centres undefined),8.97%
12,COc1ccc(C)cc1N,-4.44%
13,CCc1ccc(C(c2ccc(CC)cc2)C(Cl)Cl)cc1,-7.08%
14,O=[N+]([O-])c1ccccc1Nc1ccccc1,-6.51%
15,C=CC1CO1 (centres undefined),5.79%
16,COc1cc(-c2ccc(N=C=O)c(OC)c2)ccc1N=C=O,-9.31%
17,CCOC(=O)C1OC1c1ccccc1 (centres undefined),-2.81%
18,COc1ccc(C(=O)Nc2ccccc2)cc1[N+](=O)[O-],-5.49%

# Test: Cellular Toxicity (caspase-3) HepG2 (AID 654);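 further: cells exposed to compound for 16 hours before reading; 0% = DMSO alone and 100% = caspase signal from 100 µM tamoxifen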
# Settings: HepG2 caspase-3 activation, luminescence; series mostly up to 92.2 µM; caspase-3 activation: at the top concentration
# Summary of the method: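 HepG2 cells (1500/well) in complete medium were treated with compounds for 16 hr at 37 °C. Caspase-3/7 activity was then read as luminescence from peptide-aminoluciferin cleavage. AC50 came from Hill fits, normalized to DMSO and 100 uM tamoxifen.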
row,SMILES,caspase-3 activation
1,Nc1cnn([C@@H]2O[C@H](CO)[C@@H](O)[C@H]2O)c(=O)n1,0.197%
2,CCCCCCCCOc1ccc(C(=O)O)cc1,-0.99%
3,Oc1c(Cl)cc(Cl)c(Cl)c1Cl,-0.361%
4,CC(C)OCC1CO1 (centres undefined),0.718%
5,C/C(Cl)=C/CCl,-1.04%
6,c1ccc(COCc2ccccc2)cc1,-0.784%
7,c1ccc2c(c1)ccc1ccccc12,-0.554%
8,Nc1ccc(N=Nc2ccccc2)c(N)c1,-3.45%
9,Cc1ccc(C(=O)O)cc1[N+](=O)[O-],0.462%
10,Nc1cc(C(=O)O)c(O)c(S(=O)(=O)O)c1,-0.882%
11,c1ccncc1,-0.493%
12,O=C(OCc1ccccc1)c1ccccc1O,-0.504%
13,C/C=C/C=C/C=O,2.89%
